Structures are written as SMILES. Calls of active or inactive are those of the source. Unless noted, how the calls were made is not given here.

Test [1] in a line: compounds binding Alexa647 anti-His antibody – biochemical, small-molecule microarray, 635 nm fluorescence, artefact control for SMM control protein annotation, primary screen (AID 1128).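 Further: score merges feature fluorescence with signal-to-noise for each printed compound spot.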 The conditions noted are these: higher = more signal.
Test [2] concerns Human papillomavirus type 1a E7 protein (residues 1-88). Kind of test: HPV1a E7 small-molecule binders, primary screen, biochemical, small-molecule microarray, residues 1-88, 635 nm (AID 1129). The conditions noted are these: small-molecule microarray binding, fluorescence 635 nm; higher = more signal.
Test [3] has as its target Focal adhesion kinase 1 (Homo sapiens) (UniProt Q05397). The test can be described thus: PTK2 protein binding on printed compound slides – biochemical, small-molecule microarray, 635/667 nm fluorescence, BSA, DTT, primary screen (AID 1130).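 Further: composite of spot emission at 667 nm and signal to noise over triplicate slides.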 The conditions noted are these: 635 nm fluorescence, higher = more signal.
Test [4] deals with Fibrinogen (Alexa647-labelled). Kind of test: Alexa647-fibrinogen binding to printed small molecules – biochemical, small-molecule microarray, 635/667 nm fluorescence, artefact control for SMM control-protein annotation, profiling panel (AID 1131).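 Further: z-score merges 667 nm fluorescence with per-spot signal-to-noise over triplicate slides.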 The following applies: fibrinogen-A647 binding fluorescence, higher = more signal.
Test [5] addresses Follistatin (Homo sapiens) (UniProt P19883). Kind of test: FST protein binding to printed compounds – biochemical, small-molecule microarray, 635/667 nm fluorescence, primary screen (AID 1132). The following applies: 635 nm fluorescence, higher = more signal.
For test [6], the target named is Fibroblast growth factor 2 (Homo sapiens) (UniProt P09038). The test can be described thus: basic fibroblast growth factor binding to printed compounds – biochemical, small-molecule microarray, 635/667 nm fluorescence, primary screen (AID 1133). The following applies: FGF2, fluorescence 635/667, higher = more signal.
Test [7] in a line: JC-1 mitochondrial potential readout, lung cancer cells – cell-based, A549, JC-1 fluorescence, basal, 24 h, 100 nL, profiling panel (AID 1138).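 Further: A549 lung adenocarcinoma cells under basal conditions with no added stimulus; test concentration not given here.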 The conditions noted are these: higher = more signal.
A further test deals with Lefty1. Kind of test: Lefty1 protein binding to printed compounds – biochemical, small-molecule microarray, 635/667 nm fluorescence, primary screen (AID 1139). The conditions noted are these: fluorescence 635/667, higher = more signal.
For test [8], the system named is wheat germ agglutinin (Triticum aestivum), Alexa647-labelled. Kind of test: Alexa647-WGA lectin binding to printed small molecules – biochemical, small-molecule microarray, 635/667 nm fluorescence, artefact control for SMM control-protein annotation, profiling panel (AID 1140).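 Further: score merges 667 nm feature emission with signal to noise over triplicate slides.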 The following applies: WGA-A647 binding, 635 nm fluorescence, higher = more signal.
The target in test [9] is Luciferin 4-monooxygenase (Photinus pyralis) (UniProt P08659). Kind of test: inhibition of purified Photinus pyralis luciferase – biochemical, luminescence, purified enzyme, 2006 set, primary screen (AID 1141).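 Further: cell-free assay with purified firefly luciferase at 100 ng per well in PBS; test concentration not given here.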 The following applies: purified firefly luciferase, SteadyGlo luminescence, 30 min; higher = more signal, called active from +8 up or from −8 down.
Test [10] relates to Wnt5a (protein binding on small-molecule microarray). Kind of test: small molecules binding Wnt5a protein – biophysical, small-molecule microarray, 635/667 nm fluorescence, primary screen (AID 1142).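 Further: fluorescence read at 667 nm with signal to noise per printed feature.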 The conditions noted are these: 635 nm fluorescence, higher = more signal.
Test [11] can be described thus: ATP-based viability of Huh7 replicon cells – cell-based, CellTiter-Glo luminescence, basal, 48 h, cytotoxicity control for HCV replication inhibitor project, primary screen (AID 1143).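 Further: Huh7 hepatoma cells carrying a hepatitis C replication reporter with no stimulus; test concentration not given here.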 The conditions noted are these: higher = more signal, called active from +8 up or from −8 down.
Test [12] can be described thus: Pseudomonas biofilm growth suppression – PAO1 strain, BacTiter-Glo luminescence, LB-PBS, primary screen (AID 1144). The following applies: P. aeruginosa PAO1 biofilm, 12 h, higher = more signal.
The nature of test [13]: basal CRE-LacZ reporter activity in PC12 – cell-based, unstimulated, primary screen (AID 1145). The following applies: no forskolin, luminescence, 4.5 h, higher = more signal, called active from +8 up or from −8 down.
A short description of test [14]: forskolin-driven CRE-LacZ activity in PC12 – cell-based, CRE-LacZ reporter, forskolin-stimulated, primary screen (AID 1146).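 Further: PC12 cells with 6xCRE LacZ reporter stimulated by forskolin 10 µM; beta-galactosidase reporter signal reflecting CREB driven transcription.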 The following applies: luminescence, 4.5 h, higher = more signal, called active from +8 up or from −8 down.
Test [15] has as its target Streptavidin (Streptomyces avidinii) (UniProt P22629). The test can be described thus: compounds binding control protein streptavidin – biophysical, small-molecule microarray, 635/667 nm fluorescence, artefact control for SMM compound annotation, primary screen (AID 1147).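 Further: signal reflects streptavidin binding to arrayed compounds as a control protein.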 The following applies: higher = more signal.
A short description of test [16]: probe aInhba binding on compound microarray – biochemical, small-molecule microarray, 635/667 nm fluorescence, primary screen (AID 1148).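 Further: score merges 667nm spot fluorescence with signal-to-noise for antibody binding to printed compounds.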 The following applies: higher = more signal.
For test [17], the target named is Torsin-1A (Homo sapiens) (UniProt O14656). Kind of test: TOR1A wild-type binding on microarray – cell lysate, small-molecule microarray, lysate, 635/667 nm, primary screen (AID 1149). The following applies: COS7 hTOR1A-WT lysate, 635 nm fluorescence, higher = more signal.
For test [18] the target is unchanged. Kind of test: torsin A mutant lysate binding on microarrays – cell lysate, small-molecule microarray, COS7 lysate, 635/667 nm fluorescence, primary screen (AID 1150).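 Further: score pools 667 nm emission and signal to noise measuring lysate protein binding.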 The conditions noted are these: COS7 hTOR1A mutant lysate, 635 nm fluorescence, higher = more signal.
Test [19] deals with Sonic hedgehog protein (Shh). Kind of test: Sonic hedgehog microarray binding compounds – biochemical, small-molecule microarray, 635/667 nm fluorescence, primary screen (AID 1151).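 Further: Shh protein binding to compounds spotted on small-molecule microarray slides; score combines spot fluorescence intensity with signal-to-noise across triplicate slides.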 The conditions noted are these: 635 nm fluorescence, higher = more signal.

Chain of Focal adhesion kinase 1 (Homo sapiens) (Q05397 whole entry, looked up): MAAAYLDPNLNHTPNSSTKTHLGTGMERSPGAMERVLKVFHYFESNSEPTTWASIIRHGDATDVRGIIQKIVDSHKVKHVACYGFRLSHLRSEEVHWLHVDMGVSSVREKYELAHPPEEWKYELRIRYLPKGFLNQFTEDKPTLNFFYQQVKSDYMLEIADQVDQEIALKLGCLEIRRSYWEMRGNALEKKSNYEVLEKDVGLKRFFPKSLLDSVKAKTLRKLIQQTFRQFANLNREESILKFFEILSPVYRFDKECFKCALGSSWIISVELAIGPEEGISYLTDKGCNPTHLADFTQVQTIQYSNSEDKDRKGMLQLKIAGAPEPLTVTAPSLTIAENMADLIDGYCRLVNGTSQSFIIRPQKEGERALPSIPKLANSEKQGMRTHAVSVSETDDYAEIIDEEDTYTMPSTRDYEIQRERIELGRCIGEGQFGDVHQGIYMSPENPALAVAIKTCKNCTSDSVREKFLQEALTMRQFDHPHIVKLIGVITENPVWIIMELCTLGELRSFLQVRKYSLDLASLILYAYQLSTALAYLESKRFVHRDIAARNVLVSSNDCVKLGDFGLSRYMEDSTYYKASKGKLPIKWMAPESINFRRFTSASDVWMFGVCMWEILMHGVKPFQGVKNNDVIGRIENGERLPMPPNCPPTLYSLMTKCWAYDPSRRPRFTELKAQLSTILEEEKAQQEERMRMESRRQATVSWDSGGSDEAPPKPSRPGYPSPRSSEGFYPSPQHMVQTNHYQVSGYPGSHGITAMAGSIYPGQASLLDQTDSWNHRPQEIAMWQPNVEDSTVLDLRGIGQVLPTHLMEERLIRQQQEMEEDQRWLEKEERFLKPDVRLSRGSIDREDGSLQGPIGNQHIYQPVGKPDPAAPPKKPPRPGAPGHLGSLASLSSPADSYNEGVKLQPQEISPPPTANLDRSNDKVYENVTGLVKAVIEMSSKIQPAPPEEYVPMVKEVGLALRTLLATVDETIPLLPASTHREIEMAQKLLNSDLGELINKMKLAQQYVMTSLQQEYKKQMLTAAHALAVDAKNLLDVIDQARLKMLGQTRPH
Chain of Streptavidin (Streptomyces avidinii) (P22629 whole entry, looked up): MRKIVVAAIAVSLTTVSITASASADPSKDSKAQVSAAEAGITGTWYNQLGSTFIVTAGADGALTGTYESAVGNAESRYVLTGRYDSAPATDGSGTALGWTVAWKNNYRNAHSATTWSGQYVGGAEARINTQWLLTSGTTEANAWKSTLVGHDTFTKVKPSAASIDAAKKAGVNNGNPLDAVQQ
Chain of Fibroblast growth factor 2 (Homo sapiens) (P09038 whole entry, looked up): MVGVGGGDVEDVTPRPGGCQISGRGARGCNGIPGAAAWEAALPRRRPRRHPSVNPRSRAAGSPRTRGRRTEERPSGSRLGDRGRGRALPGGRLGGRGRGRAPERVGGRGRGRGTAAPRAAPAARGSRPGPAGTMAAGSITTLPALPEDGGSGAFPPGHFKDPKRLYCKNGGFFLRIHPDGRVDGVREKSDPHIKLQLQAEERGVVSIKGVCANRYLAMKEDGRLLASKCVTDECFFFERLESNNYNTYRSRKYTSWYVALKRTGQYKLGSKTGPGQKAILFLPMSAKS
Chain of Follistatin (Homo sapiens) (P19883 whole entry, looked up): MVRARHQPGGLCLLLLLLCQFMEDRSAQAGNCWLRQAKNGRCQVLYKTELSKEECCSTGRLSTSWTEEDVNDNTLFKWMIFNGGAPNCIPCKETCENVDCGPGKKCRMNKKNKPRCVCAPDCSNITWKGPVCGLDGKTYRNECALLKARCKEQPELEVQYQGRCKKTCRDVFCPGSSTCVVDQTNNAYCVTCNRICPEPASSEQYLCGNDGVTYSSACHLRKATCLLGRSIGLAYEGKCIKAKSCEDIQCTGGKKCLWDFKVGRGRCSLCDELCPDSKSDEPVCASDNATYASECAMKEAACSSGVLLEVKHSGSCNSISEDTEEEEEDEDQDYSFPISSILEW
Chain of Luciferin 4-monooxygenase (Photinus pyralis) (P08659 whole entry, looked up): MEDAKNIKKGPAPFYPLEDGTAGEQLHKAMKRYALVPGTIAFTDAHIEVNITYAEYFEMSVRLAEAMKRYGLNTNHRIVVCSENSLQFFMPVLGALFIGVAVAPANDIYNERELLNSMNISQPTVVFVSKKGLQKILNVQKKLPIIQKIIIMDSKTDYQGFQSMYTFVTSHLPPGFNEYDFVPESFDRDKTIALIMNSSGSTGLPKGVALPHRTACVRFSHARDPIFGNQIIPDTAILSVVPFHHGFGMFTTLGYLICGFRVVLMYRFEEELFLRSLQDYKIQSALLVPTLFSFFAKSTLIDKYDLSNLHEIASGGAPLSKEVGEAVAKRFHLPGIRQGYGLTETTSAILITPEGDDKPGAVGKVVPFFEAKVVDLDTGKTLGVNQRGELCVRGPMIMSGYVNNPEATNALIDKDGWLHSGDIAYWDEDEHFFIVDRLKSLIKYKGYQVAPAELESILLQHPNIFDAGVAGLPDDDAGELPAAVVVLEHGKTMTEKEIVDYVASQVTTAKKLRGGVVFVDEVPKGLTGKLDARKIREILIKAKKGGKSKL
Chain of Torsin-1A (Homo sapiens) (O14656 whole entry, looked up): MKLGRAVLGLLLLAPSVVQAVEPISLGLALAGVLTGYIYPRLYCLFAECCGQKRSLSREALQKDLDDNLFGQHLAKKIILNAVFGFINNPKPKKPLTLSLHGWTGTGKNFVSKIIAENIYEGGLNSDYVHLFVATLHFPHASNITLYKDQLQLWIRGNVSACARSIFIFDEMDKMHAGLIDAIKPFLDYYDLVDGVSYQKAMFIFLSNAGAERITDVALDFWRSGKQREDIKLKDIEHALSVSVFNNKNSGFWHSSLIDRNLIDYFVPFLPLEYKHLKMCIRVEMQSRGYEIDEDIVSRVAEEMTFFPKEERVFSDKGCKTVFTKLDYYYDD

`CON=CC[C@@H]1C=C[C@H](OC(C)=O)[C@@H](COC(C)=O)O1`: the composite z-score is 0.0374 in test [1]; -0.534 in test [2]; 0.538 in [3]; -0.146 in [4]; 0.606 in [5]; 0.495 in test [6]. Moreover, the composite z-score in the test with Lefty1 is 0.596; in [8] it was 0.0389; in [10], 0.474; in [15] it was -0.0091; in [16], 0.102; with Torsin-1A (Homo sapiens) [17] it was 0.611. The figures for the composite z-score (with Torsin-1A (Homo sapiens) [18]; in test [19]) were 0.592 and 0.783, respectively. Also, the z-score is 0.296 in test [7]; 0.218 (inactive) in test [9]; 0.544 (inactive) in test [11]; 0.667 (inactive) in [12]; -0.403 (inactive) in [13]; 0.46 (inactive) in [14].

With `C#CCCCON=C1C[C@@H](O)[C@@H](O)[C@@H]2[C@@H]3C(=O)N(Cc4ccccc4)C(=O)[C@@H]3CC[C@@H]12`, the composite z-score in test [1] is 0.309; in [2] it was -0.032; in [3] it was 0.0147; in test [4], -0.691; in test [5], -0.0389; in test [6], 0.0054. The composite z-score in the test with Lefty1 was 0.19; in test [8], 0.249; in test [10] it was 0.087; in test [15], -0.382; in [16], -0.0675; with Torsin-1A (Homo sapiens) [17], 0.103. In addition, the composite z-score with Torsin-1A (Homo sapiens) [18] was 0.0159; in test [19], -0.523. Moreover, the z-score was 0.477 in test [7]; 0.807 (inactive) in [9]; -0.0439 (inactive) in [11]; 0.943 (inactive) in test [12]; -0.476 (inactive) in test [13]; 0.174 (inactive) in test [14].

Turning to `CO[C@@H]1COC(=O)[C@@H]2CCCN2C(=O)[C@@H](C)COC(=O)CC=C[C@H]1C`, the composite z-score is 0.408 in test [1]; 0.923 in [2]; -0.194 in test [3]; 0.527 in test [4]; 0.365 in [5]; 1.51 in test [6]. Also, the composite z-score was 1.01 in the test on Lefty1; -0.0639 in [8]; 0.667 in [10]; 0.119 in test [15]; -0.0427 in test [16]; 0.826 in the test with Torsin-1A (Homo sapiens) [17]. For the same molecule, the figures for the composite z-score (with Torsin-1A (Homo sapiens) [18]; in test [19]) were 0.962 and 0.895, respectively. Also, the z-score in test [7] is -0.84; in test [9], 1.48 (inactive); in test [11] it was -0.193 (inactive); in test [12] it was -1.09 (inactive); in test [13], 1.03 (inactive); in test [14] it was 0.828 (inactive).

As to `COC(=O)[C@@H]1CC[C@H](C)[C@@H](c2ccc(C)cc2)N1C(=O)c1ccc(C=NOCC[C@@H]2C=C[C@H](OC(C)=O)[C@@H](COC(C)=O)O2)cc1`, the composite z-score is 2.68 in test [1]; 0.895 in test [2]; -0.125 in [3]; 0.316 in [4]; 0.47 in test [5]; 0.614 in test [6]. Besides, the composite z-score with Lefty1 was 0.605; in test [8], 0.175; in test [10], 0.133; in [15] it was 0.342; in test [16] it was -0.0477; with Torsin-1A (Homo sapiens) [17], 0.612. For the same molecule, the composite z-score came out at 0.481 with Torsin-1A (Homo sapiens) [18] and 0.681 in [19]. Further, the z-score in test [7] was -0.512; in [9], 0.963 (inactive); in test [11], -0.689 (inactive); in test [12], 0.637 (inactive); in test [13], 4.56 (inactive); in [14], -0.0189 (inactive).

Turning to `COC(=O)[C@H](C)NC(=O)CCC1CC(OC(=O)NCc2ccc3c(c2)OCO3)CC2(CCCC(COC(=O)NCCc3ccccc3OC)O2)O1` (stereo not given in full), the composite z-score in test [1] was 0.911; in [2] it was 0.638; in test [3], -0.122; in test [4], 0.626; in [5] it was -0.0381; in [6] it was -0.0304. For the same molecule, the composite z-score in the test with Lefty1 was -0.0317; in test [8], 0.817; in [10] it was -0.0418; in test [15] it was -0.0673; in test [16], -0.154; in the test with Torsin-1A (Homo sapiens) [17], 0.465. The composite z-score in the test with Torsin-1A (Homo sapiens) [18] is 0.182; in [19] it was -0.004. Also, the z-score in test [7] is 0.159; in test [9], 0.559 (inactive); in [11] it was -0.643 (inactive); in test [12], 0.301 (inactive); in test [13], 0.0167 (inactive); in test [14], 0.711 (inactive).

The values above are taken from PubChem BioAssay.
